Source: PubChem BioAssay (Center for Chemical Genomics, University of Michigan)
Dicer inh = inhibitors of Dicer pre-microRNA processing, primary screen, biochemical, cat-ELCCA, chemiluminescence; cat-ELCCA pre-miR-21 Dicer processing; active compounds read high; Endoribonuclease Dicer (Homo sapiens), Q9UPY3; 6% of 47,000 active; z-score at 25 µM; in the data active means z-score above about 3, passing the limit was not always enough;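 further: plate controls were vehicle for no effect and no enzyme for full effect; higher signal means more uncleaved substrate so more Dicer inhibition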
* hit, by the source's call. Many of the other results were omitted from the sample, so hits are more common in it than they were.

SMILES | Dicer inh
Cc1ccc(-c2nc3sc(C)c(C)c3c(=O)o2)cc1 | 0.59
COC(=O)c1sc(SC)c2c1CC(C)(C)C/C2=N\OC(=O)c1ccc(Cl)cc1 | 3.3*
Cc1ccc(C2CC(=O)C(C)C(c3ccc(C)cc3)N2)cc1 (stereo not drawn) | 1.9
Clc1c(Cl)c(Cl)c(-n2cccc2)c(Cl)c1Cl | 0.62
c1ccc(C2Oc3ccccc3C3CC(c4cccs4)=NN32)nc1 (stereo not drawn) | 1.5
S=C(Nc1ccccc1Cl)N1CCc2ccccc2C1 | -0.33
OCCSc1nc2ccccc2n1Cc1ccccc1 | -0.6
Cc1ccc(N2CC(O)=C(c3nc4ccccc4c(=O)[nH]3)C2=N)c(C)c1 | -0.23
C=CCC(c1ccco1)N(C(C)=O)c1ccccc1 (stereo not drawn) | 0.14
CC1=C(C(=O)OC(C)C)C(c2cccc(F)c2)C2=C(CCCC2=O)N1 (stereo not drawn) | -0.53
O=C(CSc1nc(-c2cccs2)cc(C(F)(F)F)n1)NCc1ccco1 | 0.51
O=C(CSc1nc(C(F)(F)F)cc(=O)[nH]1)c1ccc(Cl)cc1 | -1.2
CCN(CC(O)Cn1c2ccccc2c2ccccc21)S(=O)(=O)c1ccc(C)cc1 (stereo not drawn) | 0.77
Cc1ccc(S(=O)(=O)NNC(=S)Nc2ccc(Cl)cc2)cc1 | 6.1*
COc1ccc(-c2nn3c(Cc4ccccc4)nnc3s2)cc1 | -0.45
Cc1cccnc1N1C(=O)C2C3c4ccccc4C(c4ccccc43)C2C1=O (stereo not drawn) | 0.69
O=C(O)CCC(=O)c1ccc2c(c1)OCCCO2 | 1.2
CCN(CC)CCOc1c(Br)ccc2c1sc1nc3n(c(=O)c12)CCC3 | 4.1*
COC(=O)C1=NNC2(C)C(=O)N(c3ccccc3Cl)C(=O)C12 (stereo not drawn) | 0.9
O=C(CSc1nnc(-c2ccco2)n1-c1ccc(OCc2ccccc2)cc1)c1ccccc1 | -0.72
CCN(CC)C(=S)NC(=S)c1ccc(C)cc1 | 16*
CC(C)NC(=O)N(Cc1ccccc1)Cc1cccnc1 | 1.4
O=S(=O)(Oc1ccccc1N1CCOCC1)c1ccc(-c2ccccn2)s1 | 0.6
Cn1cc(/C(N)=N/OC(=O)c2ccc(Cl)cc2)c(=O)n(Cc2ccccc2)c1=O | 0.74
Cn1c(/C=C/c2cn(Cc3ccccc3)c3ccccc23)nc2ccccc2c1=O | 10
SMILES | Dicer inh
COc1ccccc1Oc1coc2cc(O)ccc2c1=O | 0.15
Cc1ccc(C2Nn3c(C)nnc3SC2C(=O)Nc2ccc(Br)cc2F)cc1 (stereo not drawn) | 1.4
COc1ccc(C2CC(=O)C3=C(C2)Nc2ccccc2NC3c2cccc3ccccc23)cc1OC (stereo not drawn) | 5.4*
O=C(OCCN1CCN(C2=NS(=O)(=O)c3ccccc32)CC1)c1cccc2ccccc12 | 3.2*
CC(=O)Nc1cc2cc([N+](=O)[O-])ccc2oc1=O | -0.4
Cc1[nH]c(-c2ccccn2)nc(=S)c1Cl | -1.4
CC[n+]1c(C)n(-c2ccccc2)c2ccccc21 | 10*
C=CCN1C(=O)C(O)(CC(=O)c2ccc(C)cc2)c2ccccc21 (stereo not drawn) | -0.13
CCCOc1ccc(C2c3c(oc4ccccc4c3=O)C(=O)N2c2ccc(C)cn2)cc1OCC (stereo not drawn) | -0.52
CC1=C(C(=O)OCCOC(C)C)C(c2coc3ccc(C)cc3c2=O)C2=C(CCCC2=O)N1 (stereo not drawn) | 7.2*
Cc1cc(C)cc(NC(=O)/C=C/C(=O)O)c1 | 7.1*
C#Cc1cccc(NCN2C(=O)c3ccccc3C2=O)c1 | 3.1*
O=C(CSc1nc2ccccc2nc1N1CCOCC1)NCc1cccs1 | 3*
CNc1ncnc(NNC(=O)Nc2ccc(Cl)cc2)c1[N+](=O)[O-] | 4.5*
CC1CN(C(C#N)c2c(F)cccc2Cl)CC(C)O1 (stereo not drawn) | -0.25
Fc1ccc(Oc2ccnc3cc(Cl)ccc23)cc1 | -0.22
CCOc1cc(C2c3c(oc4ccc(C)cc4c3=O)C(=O)N2Cc2ccc(OC)cc2)ccc1O (stereo not drawn) | 3.1*
Cc1ccc(-c2cc(C(F)(F)F)c(C#N)c(SCC(=O)O)n2)cc1 | -0.53
C=CCN1C(=O)C(O)(CC(=O)c2ccc3c(c2)CCCC3)c2ccccc21 (stereo not drawn) | 1.3
CN(C)c1c(F)cc(/C(N)=N/O)cc1F | 0.46
CC12CC(=O)C3c4ccc(O)cc4CCC3C1CCC2O (stereo not drawn) | -0.89
Cc1ccc(-c2cc3nccc(-c4cc(F)ccc4O)n3n2)cc1 | -3.1
COc1ccccc1NC(=O)NC(N)=O | 1.6
CCC(C)NC(=O)c1c(OC)ccc([N+](=O)[O-])c1OC (stereo not drawn) | -0.14
COc1ccc(Nc2nc(-c3cccnc3)nc3ccccc23)cc1 | -1.2
COc1cccc(Nc2nc(N)nc(CN3CCc4ccccc4C3)n2)c1 | 0.68
CCN1C(=O)C2(/C(=C(/O)c3ccc(F)cc3)C(=O)C(=O)N2CCCN2CCOCC2)c2ccccc21 (stereo not drawn) | 2.4
CN1CCc2c(sc3c2C(=O)NC(c2ccc(-c4ccccc4F)o2)N3)C1 (stereo not drawn) | -0.84
